Measured values: PubChem BioAssay (NCI)
Compounds without any hit were thinned out: in the full panel of roughly 83,000, 20% have a hit.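 Single-concentration screen, 48 h exposure, 96-well plates. Endpoint: percent growth. Below 10 = active.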 Unmarked numbers belong to inactive results. Calls of active or inactive are those of the source.

Columns and labels:
Test in all cases: NCI-60 one-dose screen, 48 h (100 = growth as untreated, 0 = no growth, -100 = all killed)
Conditions in all cases: 10 µM unless noted
NCI-H23 lung = system: NCI-H23 lung
NCI-H226 lung = system: NCI-H226 lung
NCI-H322M lung = system: NCI-H322M lung
HOP-62 NSCLC = system: HOP-62 NSCLC
NCI-H460 lung = system: NCI-H460 lung
HOP-92 NSCLC = system: HOP-92 NSCLC
NCI-H522 lung = system: NCI-H522 lung
A549/ATCC NSCLC = system: A549/ATCC NSCLC
786-0 renal = system: 786-0 renal
COLO 205 colon = system: COLO 205 colon
DU-145 prostate = system: DU-145 prostate
K-562 leukemia = system: K-562 leukemia
MALME-3M melanoma = system: MALME-3M melanoma
MDA-MB-231 breast = system: MDA-MB-231 breast
SF-268 CNS = system: SF-268 CNS
SF-295 CNS = system: SF-295 CNS
SF-539 CNS = system: SF-539 CNS
UACC-257 melanoma = system: UACC-257 melanoma
M14 melanoma = system: M14 melanoma

With Cc1nc2sc(C(=O)Nc3cccc(Br)c3)c(N)c2cc1C(=O)c1ccc(C(F)(F)F)cc1 the growth (NCI-H23 lung) was 75.1%, the growth (NCI-H226 lung) was 92% and the growth (NCI-H322M lung) was 65.7%. It also gave a growth (HOP-62 NSCLC) of 60.6%, a growth (NCI-H460 lung) of 63.7% and a growth (HOP-92 NSCLC) of 80%. The growth (NCI-H522 lung) was 84.7%, the growth (A549/ATCC NSCLC) was 74.7% and the growth (786-0 renal) was 86.4%. It also gave a growth (COLO 205 colon) of 86.7%, a growth (DU-145 prostate) of 69.3% and a growth (K-562 leukemia) of 84.2%. For the same molecule, the growth (MALME-3M melanoma) was 81%, the growth (MDA-MB-231 breast) was 63.8% and the growth (SF-268 CNS) was 79.4%. It also gave a growth (SF-295 CNS) of 67.7%, a growth (SF-539 CNS) of 56.5% and a growth (UACC-257 melanoma) of 95.2%. It also gave a growth (M14 melanoma) of 69.2%.

In the case of Clc1ccc(N2N=C(c3cccc(Nc4ccncc4)c3)CC2c2ccc3c(c2)OCO3)cc1 (centres undefined), the growth (NCI-H23 lung) is reported as 83.6%, the growth (NCI-H226 lung) is reported as 82.5% and the growth (NCI-H322M lung) is reported as 68.6%. The growth (HOP-62 NSCLC) was 42.4%, the growth (NCI-H460 lung) was -65.4% (active) and the growth (HOP-92 NSCLC) was 47.9%. The growth (NCI-H522 lung) was 57.2%, the growth (A549/ATCC NSCLC) was 36.4% and the growth (786-0 renal) was 56.9%. The growth (COLO 205 colon) was -52.8% (active), the growth (DU-145 prostate) was 41.9% and the growth (K-562 leukemia) was 5.23% (active). For the same molecule, the growth (MALME-3M melanoma) was 25.5%, the growth (MDA-MB-231 breast) was 37.8% and the growth (SF-268 CNS) was 63.1%. For the same molecule, the growth (SF-295 CNS) was 39%, the growth (SF-539 CNS) was 81.9% and the growth (UACC-257 melanoma) was 86%.

For COc1ccc(C2CC(c3cccc(Nc4ccncc4)c3)=NN2c2cc(Cl)cc(Cl)c2)cc1 (centres undefined), the growth (NCI-H23 lung) was 80.2%, the growth (NCI-H226 lung) was 87.6% and the growth (NCI-H322M lung) was 75.9%. For the same molecule, the growth (HOP-62 NSCLC) was 25.1%, the growth (NCI-H460 lung) was -77.6% (active) and the growth (HOP-92 NSCLC) was 54.9%. The growth (NCI-H522 lung) was 4.77% (active), the growth (A549/ATCC NSCLC) was 26.5% and the growth (786-0 renal) was 99.2%. For the same molecule, the growth (COLO 205 colon) was -55.1% (active), the growth (DU-145 prostate) was 13.3% and the growth (K-562 leukemia) was 0.631% (active). The growth (MALME-3M melanoma) was -40.6% (active), the growth (MDA-MB-231 breast) was 44.7% and the growth (SF-268 CNS) was 66.3%. For the same molecule, the growth (SF-295 CNS) was 72.4%, the growth (SF-539 CNS) was 78% and the growth (UACC-257 melanoma) was 62%. The growth (M14 melanoma) was 97%.

In the case of O=C1Nc2ccccc2/C1=C\c1cccc(/C=C2/C(=O)Nc3ccccc32)n1, the growth (NCI-H23 lung) is reported as -15.9% (active), the growth (NCI-H226 lung) is reported as 2.74% (active) and the growth (NCI-H322M lung) is reported as -70.8% (active). For the same molecule, the growth (HOP-62 NSCLC) was -61.3% (active), the growth (NCI-H460 lung) was -60.9% (active) and the growth (HOP-92 NSCLC) was -31.7% (active). The growth (NCI-H522 lung) was 10%, the growth (A549/ATCC NSCLC) was 6.25% (active) and the growth (786-0 renal) was -84.4% (active). The growth (COLO 205 colon) was -85.7% (active), the growth (DU-145 prostate) was -90.2% (active) and the growth (K-562 leukemia) was -24.1% (active). The growth (MALME-3M melanoma) was -40.3% (active), the growth (MDA-MB-231 breast) was -52.3% (active) and the growth (SF-268 CNS) was -67.1% (active). The growth (SF-295 CNS) was -81% (active), the growth (SF-539 CNS) was -73.4% (active) and the growth (UACC-257 melanoma) was -65.8% (active).

For Cc1cccc(Oc2ccc(Nc3ncnc4ccc(NC(=O)CN(C)C)cc34)cc2Cl)c1, the growth (NCI-H23 lung) was 78.4%, the growth (NCI-H226 lung) was 93.1% and the growth (NCI-H322M lung) was 17.4%. The growth (HOP-62 NSCLC) was 59.3%, the growth (NCI-H460 lung) was 0.249% (active) and the growth (HOP-92 NSCLC) was 23.5%. It also gave a growth (NCI-H522 lung) of 30%, a growth (A549/ATCC NSCLC) of 40.4% and a growth (786-0 renal) of 47.9%. For the same molecule, the growth (COLO 205 colon) was -15.8% (active), the growth (DU-145 prostate) was 34.5% and the growth (K-562 leukemia) was -8.94% (active). For the same molecule, the growth (MALME-3M melanoma) was 25.9%, the growth (MDA-MB-231 breast) was 41.1% and the growth (SF-268 CNS) was 54.8%. The growth (SF-295 CNS) was 58.4%, the growth (SF-539 CNS) was 59.9% and the growth (UACC-257 melanoma) was 81.8%.

CN1CCN(CCCOc2ccc3ncnc(Nc4ccc(Oc5cccc(C(F)(F)F)c5)c(Cl)c4)c3c2)CC1 was tested, and the growth (NCI-H23 lung) was 44.4%, the growth (NCI-H226 lung) was 85.6% and the growth (NCI-H322M lung) was 11.3%. For the same molecule, the growth (HOP-62 NSCLC) was 1.07% (active), the growth (NCI-H460 lung) was -66.9% (active) and the growth (HOP-92 NSCLC) was 29.4%. For the same molecule, the growth (NCI-H522 lung) was -3.31% (active), the growth (A549/ATCC NSCLC) was 21.5% and the growth (786-0 renal) was -81% (active). The growth (COLO 205 colon) was -51.8% (active), the growth (DU-145 prostate) was -8.56% (active) and the growth (K-562 leukemia) was -13.1% (active). For the same molecule, the growth (MALME-3M melanoma) was -90.2% (active), the growth (MDA-MB-231 breast) was -74.6% (active) and the growth (SF-268 CNS) was 28.1%. The growth (SF-295 CNS) was -64.7% (active), the growth (SF-539 CNS) was -89.3% (active) and the growth (UACC-257 melanoma) was -53.5% (active). For the same molecule, the growth (M14 melanoma) was -62.8% (active).

With CC[C@H](C)[C@@H]1NC(=O)[C@H](Cc2ccc(O)cc2)N(C)C(=O)[C@H](Cc2ccccc2)NC(=O)CN(C)C(=O)[C@@H]2CCCN2C(=O)[C@@H](Cc2ccccc2)N(C)C(=O)[C@H](CC(C)C)NC1=O the growth (NCI-H23 lung) was -15.1% (active), the growth (NCI-H226 lung) was -8.47% (active) and the growth (NCI-H322M lung) was -20.2% (active). The growth (HOP-62 NSCLC) was 0.573% (active), the growth (NCI-H460 lung) was -26.5% (active) and the growth (HOP-92 NSCLC) was -3.08% (active). The growth (NCI-H522 lung) was 0.571% (active), the growth (A549/ATCC NSCLC) was 2.11% (active) and the growth (786-0 renal) was 10.6%. For the same molecule, the growth (COLO 205 colon) was -25.1% (active), the growth (DU-145 prostate) was 0.387% (active) and the growth (K-562 leukemia) was 6.28% (active). For the same molecule, the growth (MALME-3M melanoma) was -25.5% (active), the growth (MDA-MB-231 breast) was -12.6% (active) and the growth (SF-268 CNS) was -5.16% (active). The growth (SF-295 CNS) was -23.5% (active), the growth (SF-539 CNS) was -24.8% (active) and the growth (UACC-257 melanoma) was -0.97% (active). For the same molecule, the growth (M14 melanoma) was -69.4% (active).

With COc1ccccc1/C=C1\COc2ccc(-c3ccccc3)cc2C1=O the growth (NCI-H23 lung) was 68%, the growth (NCI-H226 lung) was 88.4% and the growth (NCI-H322M lung) was 80%. The growth (HOP-62 NSCLC) was -55.3% (active), the growth (NCI-H460 lung) was 12.2% and the growth (HOP-92 NSCLC) was 49.3%. The growth (NCI-H522 lung) was 51.9%, the growth (A549/ATCC NSCLC) was 37.8% and the growth (786-0 renal) was -49.2% (active). For the same molecule, the growth (COLO 205 colon) was 9.86% (active), the growth (DU-145 prostate) was 7.94% (active) and the growth (K-562 leukemia) was 3.54% (active). For the same molecule, the growth (MALME-3M melanoma) was 73.7%, the growth (MDA-MB-231 breast) was 43.8% and the growth (SF-268 CNS) was 22.1%. For the same molecule, the growth (SF-295 CNS) was 22.2%, the growth (SF-539 CNS) was 30.5% and the growth (UACC-257 melanoma) was 56.9%. For the same molecule, the growth (M14 melanoma) was 17.4%.
